High-throughput results: PubChem, National Center for Advancing Translational Sciences (NCATS)
D2 PAM-1 = Beta-Arrestin HTS for Positive Allosteric Modulators of the Human D2 Dopamine Receptor: Potentiators | potentiation, % (concentration not given with the values) | D(2) dopamine receptor (Homo sapiens), P14416 | DiscoveRx D2 beta-arrestin cells, luminescence, 90 min; 100% = 57 uM dopamine signal | actives 0.23% (n = 360,000); in the data active = potentiation above about 50%
Target sequence (P14416 whole entry, looked up): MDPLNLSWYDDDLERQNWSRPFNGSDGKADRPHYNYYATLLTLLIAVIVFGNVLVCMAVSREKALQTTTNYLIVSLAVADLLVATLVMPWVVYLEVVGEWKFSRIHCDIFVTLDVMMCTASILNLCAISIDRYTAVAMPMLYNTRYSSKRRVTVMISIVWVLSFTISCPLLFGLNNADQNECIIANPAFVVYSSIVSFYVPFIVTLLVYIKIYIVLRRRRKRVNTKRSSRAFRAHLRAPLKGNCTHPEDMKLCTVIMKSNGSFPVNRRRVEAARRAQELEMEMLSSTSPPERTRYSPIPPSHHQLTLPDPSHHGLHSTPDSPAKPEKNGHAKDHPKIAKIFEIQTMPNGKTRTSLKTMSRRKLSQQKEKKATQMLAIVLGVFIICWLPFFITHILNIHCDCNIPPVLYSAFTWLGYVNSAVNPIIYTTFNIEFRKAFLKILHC
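PathHunter D2 cells, attached overnight at 37 deg C, received compound in DMSO plus dopamine at EC20 (50 nM final) for 90 min at 37 deg C. Beta-arrestin recruitment was read as luminescence after 1 h with detection reagent at ambient temperature.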
D2 ag-1 = HTS Assay for Allosteric Agonists of the Human D2 Dopamine Receptor: Primary Screen for Agonists | D(2) dopamine receptor (Homo sapiens), P14416 | HEK293 T-REx D2 cells, calcium flux agonist mode | activation, % at 2 µM | actives 0.53% (n = 340,000);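 active = activation over 3 SD above normal in the single-dose calcium agonist read, cut at about 30% in these data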
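Agonism scored from kinetic calcium signal (1 read/sec, 180 s) following compound pin transfer, after a 10 s baseline. Cells: HEK293 Trex line expressing inducible D2 receptor coupled to calcium, dye-loaded after overnight culture at 30 C.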
D2 ag-2 = Beta-Arrestin HTS for Positive Allosteric Modulators of the Human D2 Dopamine Receptor: Agonists; D(2) dopamine receptor (Homo sapiens), P14416; DiscoveRx PathHunter D2 beta-arrestin, luminescence, 90 min; 100% = 57 uM dopamine signal; activation, % (concentration not given with the values); actives 0.084% (n = 360,000); in the data active = activation above about 40%
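DiscoveRx PathHunter D2 beta-arrestin cells (2,100/well) attached overnight, then compound-stimulated 90 min at 37 C in HBSS/10 mM HEPES/0.1% Tween-20 buffer; beta-galactosidase complementation read by luminescence after 1 h at ambient temperature. Dopamine 57 uM final (EC100) as control.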
D2 antag = HTS Assay for Allosteric Antagonists of the Human D2 Dopamine Receptor: Primary Screen for Antagonists | D(2) dopamine receptor (Homo sapiens), P14416 | HEK293 TREx D2 cells, calcium flux, dopamine EC80 | inhibition, % at 10 µM | actives 2% (n = 340,000) | AID 485344, 2010; in the data active = inhibition above about 30%; inactive = below that, where a call was filed
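Read-out: kinetic calcium fluorescence (1 cycle/s) in inducible HEK293 T-REx D2 cells after an EC80 dopamine addition that followed 180 s compound preincubation. Loss of the dopamine response indicates antagonism.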
D2 PAM-2 = HTS Assay for Positive Allosteric Modulators of the Human D2 Dopamine Receptor: Primary Screen for Potentiators; D(2) dopamine receptor (Homo sapiens), P14416; HEK293 T-REx D2, calcium flux, EC20 dopamine potentiation; potentiation, % at 10 µM; actives 0.34% (n = 340,000); AID 485347, 2010;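 active = potentiation over 3 SD above the plate norm, cut at about 30% in these data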
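Tetracycline-induced HEK293 T-REx cells force-coupled to calcium signalling expressed D2; compounds were pin-added after a 10 s baseline, read kinetically 180 s, then an EC20 dopamine challenge followed with a further 180 s calcium read.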
A number is an active result; 0 = inactive; ? = inconclusive; - = no result given. The list is not random: actives were taken first. Their share in the collection is about 2.4%.

SMILES	D2 PAM-1	D2 ag-1	D2 ag-2	D2 antag	D2 PAM-2
O=C1NC(=Nc2ccc(Cl)cc2)/C(=C/c2ccco2)S1	0	0	0	59	0
CCCCCn1c(CCCNC(=O)c2cccc(C)c2)nc2ccccc21	-	0	-	-	0
CCN1CCN(CCNC(=O)c2ccc3c(c2)N(Cc2ccc(F)cc2)C(=O)c2ccccc2S3=O)CC1 (stereo unspecified)	0	0	0	55.0	0
COc1ccccc1N(C)S(=O)(=O)c1ccc(C(=O)NCC2CCCCC2)cc1	0	0	0	79.8	0
CN(CCOc1ccc(Cl)c(Cl)c1)Cc1ccccc1	0	0	0	65.4	0
Cc1ccc(CNC(=O)C(=O)NCC(c2ccc3c(c2)OCO3)N2CCOCC2)cc1 (stereo unspecified)	-	0	-	-	0
CCc1cccc(CC)c1NC(=O)c1cc(S(=O)(=O)N2CCc3ccccc32)cn1C	-	0	-	-	0
CCN(CC)S(=O)(=O)c1ccc(OC)c(NC(=O)c2cc([N+](=O)[O-])ccc2N2CCOCC2)c1	0	-	0	-	-
Cc1cc(C)c(C(=O)c2ccc(C(=O)NC(C)(C)C)cc2)c(C)c1	0	0	0	40	0
Cc1cccc(C)c1OCC1CNC(=O)O1 (stereo unspecified)	0	0	0	36.1	0
COc1ccccc1N1CCN(C(=O)C2CCN(S(=O)(=O)c3cccs3)CC2)CC1	-	0	-	-	0
O=C(CNC(=O)c1cccs1)N/N=C/c1c(F)cccc1Cl	0	0	0	30.5	0
CC(C)(C)c1nc2c(C#N)c(-c3ccc(Cl)cc3)ccn2n1	68	0	?	0	0
CCc1ccccc1OCCCN1CCCC1	0	-	0	-	0
CC1=C(C(=O)OCc2ccccc2)C(c2cccc(F)c2)NC(=O)N1 (stereo unspecified)	72	0	44	0	0
O=C(COc1cccc(C(F)(F)F)c1)NNC(=O)Cc1ccc(S(=O)(=O)N2CCOCC2)s1	0	0	0	0	0
COc1ccc(C)cc1S(=O)(=O)N(C)CC(=O)NCc1ccncc1	0	0	0	32.8	0
Cc1ccc(CSc2ccc(S(=O)(=O)N3CCCC3)cn2)cc1	0	0	0	0	0
CCn1c(CC(=O)Nc2ccccc2Cl)nnc1SCC(=O)NC1CCCC1	0	0	0	34.2	0
Cc1cc(C)cc(OCC(=O)Nc2nc3c(s2)CC(C(C)(C)C)CC3)c1 (stereo unspecified)	-	0	-	-	0
CCCCN(C/C=C/c1ccccc1OC)Cc1ccccc1	0	0	0	0	0
O=c1[nH]c2cc3c(cc2cc1CN(CCc1ccccc1)Cc1nnnn1C1CCCC1)OCCO3	-	35	-	0	0
CCOc1c(Cl)cc(C(=O)NCCN2CCCCC2)cc1Cl	0	0	0	34	0
COc1cc(C(C(=O)NC2CCCC2)N(C(=O)c2snc(C(N)=O)c2N)C2CCCC2)cc(OC)c1OC (stereo unspecified)	0	0	0	31.6	0
COc1ccccc1N=Cc1nc(-c2ccccc2)oc1OC(C)=O	0	0	0	50	0
SMILES	D2 PAM-1	D2 ag-1	D2 ag-2	D2 antag	D2 PAM-2
O=C(CSc1nc(O)c(Cc2ccccc2)c(=O)[nH]1)N1CCOCC1	0	0	0	0	0
CC(C)Oc1ccc(C(=O)Nc2nc3ccccc3[nH]2)cc1	0	0	0	0	105
COc1ccc(CN2C3CCCC2CC(NC(=O)Nc2cccc(C)c2)C3)cc1 (stereo unspecified)	0	0	0	0	0
CC1=C/C(=N\OS(=O)(=O)c2ccccc2)C(C)=CC1=O	79.4	0	?	0	0
CN(C)CCCN1c2ccccc2Sc2ccccc21	0	-	0	-	-
O=C(COC(=O)c1ccc(S(=O)(=O)NCc2ccco2)cc1)NCc1ccc(F)cc1	0	0	0	0	64.1
Cc1ccc(-n2c(Cc3ccccc3)nnc2SCc2nc(-c3cccs3)no2)cc1C	-	0	-	-	0
CCC(c1nnnn1C1CCCC1)N1CCN(c2ccccc2)CC1 (stereo unspecified)	0	0	0	52	-
CN1CCCN(C(c2ccccc2)c2ccc(Cl)cc2)CC1 (stereo unspecified)	0	0	0	82	0
O=C(CCCc1ccccc1)Nc1ccnn1C1CCN(Cc2ccccc2)CC1	0	0	0	41	0
O=C(CN1C(=O)COc2ccccc21)NCCc1ccc(Cl)cc1	-	0	-	-	0
Cc1ccc([N+](=O)[O-])cc1NC(=O)CN(C1CCCCC1)S(=O)(=O)c1ccc(Cl)cc1	0	0	0	53	0
O=C1CC(C(=O)Nc2ccc(F)c(Cl)c2)N=C(N2CCCCC2)N1 (stereo unspecified)	0	0	0	30	0
CC(=O)c1ccc(NC(=O)C[n+]2cccc(C)c2)cc1	0	0	0	37	0
COc1ccc(-n2c(=S)[nH]c3sc(-c4ccccc4)cc3c2=O)c(OC)c1	0	0	0	0	0
COc1ccccc1N1C(=O)CC(c2ccccc2)CC1=O	0	0	0	0	0
Cn1c(=O)c2sccc2n2c(CCC(=O)N3CCN(c4ccc(F)cc4)CC3)nnc12	-	-	-	-	0
COc1cccc(CC2(CO)CCCN(Cc3ccc(CN4CCCCC4)s3)C2)c1 (stereo unspecified)	0	0	0	40	0
CC(=O)c1ccc(NC(=O)Nc2sc3nc4n(c(=O)c3c2C)CCC(C)CC4)cc1 (stereo unspecified)	-	0	-	-	0
CCCNCC1COc2ccccc2O1 (stereo unspecified)	0	0	0	33	0
COc1cc(C(=O)ON=C2C3CC4CC(C3)CC2C4)cc(OC)c1OC	0	0	44.8	0	0
NC(=O)C1(N2CCCCC2)CCN(c2ccc3nnc(-c4ccccc4)n3n2)CC1	0	0	?	0	31.8
Cc1cc(NC(=O)C(C)(C)C)cc(-c2nc3ncccc3o2)c1O	-	0	-	-	0
O=C(CCCN1Cc2ccccc2C1)c1ccc(F)cc1	0	0	0	79.5	0
Cc1ccc(NC(=O)c2cnc(SCC(=O)N3CCOCC3)n(C)c2=O)cc1C	-	0	-	-	0
CCOC(=O)c1c(NC(=O)OC)sc(C(=O)N(C)C)c1C	0	0	0	69	0
O=C(Nc1cnn(Cc2ccc(Cl)cc2Cl)c1)c1noc2c1CCc1ccccc1-2	-	0	-	-	0
CCc1ccc(NC(=O)c2ccc3ncsc3c2)cc1	-	0	-	0	0
CC(C)CCNC(=O)c1cc(Sc2ccc(F)cc2F)nc2ccccc12	-	-	-	-	0
